Here are results for 79 molecules from PubChem BioAssay (Tox21).

Results filed as inconclusive are left out. A call without a number means that no potency is given here. Calls of active or inactive are those of the source. Calls come from the whole dose curve.

This assay has as its target Beta-2 adrenergic receptor (Homo sapiens) (UniProt P07550). Put plainly: Adrenergic beta2 receptor (ADRB2) small molecule agonists, cell-based qHTS assay (AID 1963593).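 Note: CHO cells stably overexpressing human ADRB2.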 In outline:
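CHO cells stably over-expressing ADRB2 were plated overnight at 37C, then dosed with compounds plus a stimulation mix containing 100uM IBMX and 25uM Ro-20-1724 for 0.5hr at room temperature. cAMP was measured by HTRF competition, 1hr.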
(Quantitative high-throughput screening tests each substance at several concentrations.)

Chain of Beta-2 adrenergic receptor (Homo sapiens) (P07550 whole entry, looked up): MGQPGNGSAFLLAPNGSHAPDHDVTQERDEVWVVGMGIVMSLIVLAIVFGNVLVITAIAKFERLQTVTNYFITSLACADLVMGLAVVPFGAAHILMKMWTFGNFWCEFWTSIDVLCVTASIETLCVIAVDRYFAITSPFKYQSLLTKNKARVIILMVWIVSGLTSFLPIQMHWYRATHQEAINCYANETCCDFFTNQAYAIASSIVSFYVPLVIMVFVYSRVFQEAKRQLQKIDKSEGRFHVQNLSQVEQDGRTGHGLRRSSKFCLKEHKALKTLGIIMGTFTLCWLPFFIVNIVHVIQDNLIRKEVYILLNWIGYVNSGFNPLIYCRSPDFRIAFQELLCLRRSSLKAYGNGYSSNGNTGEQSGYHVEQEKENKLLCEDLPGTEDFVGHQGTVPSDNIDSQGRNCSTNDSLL

Regarding `Nc1ccc([As](=O)(O)O)cc1`, the Potency entry was “inactive”.
In the case of `CN(C)N=O`, the Potency entry was “inactive”.
Consider `CNC(=O)NC(O)C(Cl)(Cl)Cl` (centres undefined), for which the Potency result is “inactive”.
With `Clc1ccc(C2(Cn3cncn3)OCCO2)c(Cl)c1` the entry was “inactive”; with `O=C(O)C(F)(F)C(F)(F)C(F)(F)C(F)(F)C(F)(F)C(F)(F)F`, “inactive”; with `CCSC(=O)N1CCCCCC1`, “inactive”.
For `C1CN2CCC1CC2`, the Potency entry was “inactive”.
In the case of `CC(C)CCCCCOC(=O)c1ccccc1C(=O)OCCCCCC(C)C`, the Potency result was “inactive”.
For `BrC(Br)Br`, the Potency result is “inactive”.
Turning to `CCCCCCCCCBr`, the Potency entry is “inactive”.
Regarding `CC1=C(C(=O)Nc2ccccc2)SCCO1`, the Potency entry was “inactive”.
With `C=CC1(C)OC(=O)N(c2cc(Cl)cc(Cl)c2)C1=O` (centres undefined) the entry was “inactive”; with `Cc1cc(Cl)ccc1O`, “inactive”; with `C=CCN1CC[C@]23CCCC[C@H]2[C@H]1Cc1ccc(O)cc13`, “inactive”.
As to `N#CC1(N=NC2(C#N)CCCCC2)CCCCC1`, the Potency result is “inactive”.
With `N#CCC#N`, the Potency entry is “inactive”.
With `CSc1nnc(C(C)(C)C)c(=O)n1N` the entry was “inactive”; with `O=[N+]([O-])c1cc(Cl)ccc1Cl`, “inactive”; with `CCN(CC)Cc1nccn1-c1ccc([N+](=O)[O-])cc1C(=O)c1ccccc1Cl`, “inactive”.
For `CCOC(=O)C1OC1(C)c1ccccc1` (centres undefined), the Potency entry is “inactive”.
The result for `CCCCc1c(C)nc(NCC)[nH]c1=O` reads “inactive”.
Turning to `CN(C)[C@@H]1C(=O)C(C(N)=O)=C(O)[C@@]2(O)C(=O)C3=C(O)c4c(O)cccc4[C@@](C)(O)[C@H]3C[C@@H]12`, the Potency result was “inactive”.
Consider `C=C(Cl)CCl`, for which the Potency entry is “inactive”.
For the molecule `C=CC(=O)OCCCCCC(C)C`, the Potency entry was “inactive”.
Take `CCNc1nc(NC(C)C)nc(OC)n1`: the Potency result was “inactive”.
As to `O=C(O)C(Br)Br`, the Potency entry is “inactive”.
`ClC1C(Cl)C(Cl)C(Cl)C(Cl)C1Cl` (centres undefined): the Potency result is “inactive”.
`COC(=O)c1c(C(F)F)nc(C(F)(F)F)c(C2=NCCS2)c1CC(C)C`: the Potency result is “inactive”.
As to `CC(C)(C)OOC(C)(C)C`, the Potency entry is “inactive”.
For `CCCCOP(=O)(CCCC)OCCCC`, the Potency result is “inactive”.
As to `CCCC(=O)Cl`, the Potency entry was “inactive”.
The result for `CC(C)CON=O` reads “inactive”.
In the case of `CN1C(=O)NC(=O)C(C)(C2=CCCCC2)C1=O` (centres undefined), the Potency entry was “inactive”.
For the molecule `CC(C)[N+](C)(CCC(C(N)=O)(c1ccccc1)c1ccccc1)C(C)C`, the Potency entry is “inactive”.
With `Nc1nc(=S)[nH][nH]1`, the Potency entry is “inactive”.
The result for `[N-]=[N+]=[N-]` reads “inactive”; that for `O=c1c2ccccc2c(=O)c2c1cc(Cl)c1[nH]c3c([nH]c12)c(Cl)cc1c(=O)c2ccccc2c(=O)c13`, “inactive”.
Consider `ClCCBr`, for which the Potency result is “inactive”.
Consider `Cc1ccccc1[N+](=O)[O-]`, for which the Potency entry was “inactive”.
For `Nn1cnnc1`, the Potency entry is “inactive”.
For `CCCSC(=O)Cl`, the Potency entry was “inactive”.
With `Cc1cccc(N=Nc2ccc(N(C)C)cc2)c1` the entry was “inactive”; with `CCCCC(CC)COC(=O)c1c(Br)c(Br)c(Br)c(Br)c1C(=O)OCC(CC)CCCC` (centres undefined), “inactive”.
`Cc1ncc(CNC(=O)N(CCCl)N=O)c(N)n1`: the Potency result was “inactive”.
For `Nc1ncc([N+](=O)[O-])s1`, the Potency result is “inactive”.
Turning to `CN(C)P(=O)(N(C)C)N(C)C`, the Potency result was “inactive”.
On to `COP(=O)(O)OC`, for which the Potency entry was “inactive”.
With `ClCCN1CCCC1`, the Potency entry was “inactive”.
`C(=NC1CCCCC1)=NC1CCCCC1`: the Potency result is “inactive”.
Consider `O=[N+]([O-])c1ccc([As](=O)(O)O)cc1`, for which the Potency entry was “inactive”.
With `CCCCOC(=O)c1ccccc1C(=O)OCCCC` the entry was “inactive”.
With `O=C(Cl)c1ccccc1` the entry was “inactive”; with `O=C(O)C(F)(F)C(F)(F)C(F)(F)C(F)(F)C(F)(F)C(F)(F)C(F)(F)C(F)(F)F`, “inactive”.
On to `O=c1n(Cl)c(=O)n(Cl)c(=O)n1Cl`, for which the Potency result is “inactive”.
On to `CCCCC1C(=O)NC(=O)N(C2CCCCC2)C1=O` (centres undefined), for which the Potency result is “inactive”.
Consider `Clc1cnc(Oc2ccc(Oc3ncc(Cl)cc3Cl)cc2)c(Cl)c1`, for which the Potency result was “inactive”.
As to `CCOP(=O)(OCC)OP(=O)(OCC)OCC`, the Potency result is “inactive”.
For `O=[N+]([O-])c1ccc(Cl)cc1`, the Potency result is “inactive”.
The result for `CC(C)=CC1C(C(=O)OCc2cccc(Oc3ccccc3)c2)C1(C)C` (centres undefined) reads “inactive”; that for `O=C(Cl)OCc1ccccc1`, “inactive”; that for `c1ccc(NNc2ccccc2)cc1`, “inactive”.
For the molecule `CC(C)(C)C(=O)CCl`, the Potency entry was “inactive”.
As to `N#CCCCl`, the Potency result was “inactive”.
Take `CCOC(=O)c1cncn1C(C)c1ccccc1` (centres undefined): the Potency result is “inactive”.
With `C=C(C)C(=O)OCC(CC)CCCC` (centres undefined) the entry was “inactive”.
With `COc1cc(OC)nc(Sc2cccc(Cl)c2C(=O)O)n1` the entry was “inactive”.
Turning to `CC(C(=O)c1ccccc1)N(C)C` (centres undefined), the Potency entry is “inactive”.
With `CCN(CCO)CCO`, the Potency entry was “inactive”.
Consider `Nc1cc(Cl)cc(C(=O)O)c1Cl`, for which the Potency entry is “inactive”.
For the molecule `CCC/C=N/O`, the Potency entry is “inactive”.
Turning to `N#CCCC#N`, the Potency entry was “inactive”.
In the case of `Nc1ccc(Cl)c(Cl)c1`, the Potency result is “inactive”.
With `c1ccc(-c2ccccc2)cc1` the entry was “inactive”; with `NC(=O)OCCCc1ccccc1`, “inactive”.
With `Clc1ccc(C(c2ccc(Cl)cc2)C(Cl)(Cl)Cl)cc1`, the Potency result is “inactive”.
As for `CCOC(=O)c1ccccc1C(=O)OCC`, the Potency entry is “inactive”.
Regarding `COC(=O)c1ccc(CBr)cc1`, the Potency entry is “inactive”.
The result for `C[C@]12CCC(=O)C(O)=C1CC[C@@H]1[C@@H]2CC[C@]2(C)C(=O)CC[C@@H]12` reads “inactive”.
Take `CN(C)NC(=O)CCC(=O)O`: the Potency result is “inactive”.
